# Where “and” joins values, the source holds several entries; their conditions need not be identical. Equal values may be shown once. The panel holds about 79,000 compounds, 15% with a hit somewhere; the sample as a whole holds those more often. Some structures have more than one record in an assay (separate samples or runs), and their calls can disagree. Calls of active or inactive are those of the source. Rule as the data show it: active = growth inhibition above about 70%; inactive = the rest.
# Legend:
# [1] = NCI Yeast Anticancer Drug Screen. Data for the rad50 strain (AID 155);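 also: 0% = growth of vehicle-only cultures of the same strain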; conditions: S. cerevisiae rad50 strain growth inhibition, stronger effect = higher value
# Procedure, shortened: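 Compounds were tested on a yeast strain with an engineered DNA damage repair alteration; the reported value is growth inhibition normalised to vehicle treatment.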
# [2] = NCI Yeast Anticancer Drug Screen. Data for the mec2-1 strain (AID 157); conditions: S. cerevisiae mec2-1 strain, stronger effect = higher value
# Procedure, shortened: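 Yeast mec2-1 mutant treated with compound. Readout: growth inhibition vs vehicle controls.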
# [3] = NCI Yeast Anticancer Drug Screen. Data for the cln2 rad14 strain (AID 165);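 also: 0% = growth equal to vehicle treated cultures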; conditions: S. cerevisiae cln2 rad14 strain, stronger effect = higher value
# Procedure, shortened: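 cln2 rad14 yeast strain; compound exposure; growth inhibition read vs vehicle controls.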
# [4] = NCI Yeast Anticancer Drug Screen. Data for the bub3 strain (AID 167); conditions: S. cerevisiae bub3 mutant strain, stronger effect = higher value
# Procedure, shortened: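 Growth of a checkpoint-deficient yeast mutant is measured after compound exposure. Values represent inhibition relative to vehicle.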
# [5] = NCI Yeast Anticancer Drug Screen. Data for the mlh1 rad18 strain (AID 175); conditions: S. cerevisiae mlh1 rad18 strain growth inhibition, stronger effect = higher value
# Procedure, shortened: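 Yeast w/ defined DNA-repair lesions; compound exposure; growth vs vehicle controls → % inhibition.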
# [6] = NCI Yeast Anticancer Drug Screen. Data for the sgs1 mgt1 strain (AID 161);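 also: 0% = growth of cultures given vehicle only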; conditions: S. cerevisiae sgs1 mgt1 strain, stronger effect = higher value
# Procedure, shortened: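 Inhibition of yeast growth, normalised to vehicle-treated controls, is reported for a strain bearing genetic alterations in DNA damage repair.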
# [7] = at 5.0 µM (retest, dose inferred, filed as 0.5)
# [8] = at 50.0 µM (retest, dose inferred, filed as 5.0)
Structure (SMILES),"growth inhibition [1, 7]","growth inhibition [1, 8]",growth inhibition ([1]; at 50.0 µM),"growth inhibition [2, 7]","growth inhibition [2, 8]",growth inhibition ([2]; at 50.0 µM),"growth inhibition [3, 7]","growth inhibition [3, 8]",growth inhibition ([3]; at 50.0 µM),"growth inhibition [4, 7]","growth inhibition [4, 8]",growth inhibition ([4]; at 50.0 µM),"growth inhibition [5, 7]","growth inhibition [5, 8]",growth inhibition ([5]; at 50.0 µM),"growth inhibition [6, 7]","growth inhibition [6, 8]",growth inhibition ([6]; at 50.0 µM)
CCC(=O)C(CCN1CCC2(CCCc3ccccc32)CC1)(c1ccccc1)c1ccccc1,-2% (inactive),89% (active),98.4% (active),-5% (inactive),93% (active),94.2% (active),-11% (inactive),87% (active),87.2% (active),-2% (inactive),91% (active),94.2% (active),3% (inactive),92% (active),97.3% (active),,,
CSc1ccc(NC(=O)C2c3[nH]c4ccccc4c3C3CCC(C(C)(C)C)CC3C2C(=O)O)cc1 (centres undefined),0% (inactive),-4% (inactive),16.8% (inactive),-16% (inactive),10% (inactive),1.95% (inactive),,,,-8% (inactive),5% (inactive),77.1% (active),11% (inactive),26% (inactive),46% (inactive),-4% (inactive),1% (inactive),30.8% (inactive)
c1ccc(P(CC[As](c2ccccc2)c2ccccc2)CC[As](c2ccccc2)c2ccccc2)cc1,,,,81% (active),81% (active),90.8% (active),76% (active),76% (active),89.3% (active),84% (active),84% (active),90.8% (active),80% (active),80% (active),88.6% (active),47% (inactive),47% (inactive),88.5% (active)
C[CH2][Sn]([CH2]C)([CH2]C)[O]C(=O)CO,9% (inactive),98% (active),82.2% (active),10% (inactive),99% (active),87% (active),-11% (inactive),93% (active),55.4% (inactive),7% (inactive),98% (active),86.8% (active),12% (inactive),98% (active),84.9% (active),17% (inactive),98% (active),86.6% (active)
N=C(N)SCc1ccccc1,,,-2.55% (inactive) [middle of 5 runs],,,-2.2% (inactive) [middle of 5 runs],,,,,,-5.6% (inactive) [middle of 5 runs],,,,,,7.55% (inactive) [middle of 5 runs]
CCCCCC(Cn1ccnc1)c1ccc(Cl)cc1Cl (centres undefined),72% (active),95% (active),99.5% (active),50% (inactive),94% (active),99% (active),,,,72% (active),99% (active),99.8% (active),72% (active),100% (active),99.6% (active),69% (inactive),97% (active),99.4% (active)
C=CCN1C(=O)NC(=O)/C(=C/c2c3ccccc3cc3ccccc23)C1=O,58% (inactive),98% (active),69.2% (inactive),85% (active),98% (active),47.7% (inactive),,,,83% (active),96% (active),88% (active),79% (active),99% (active),85% (active),66% (inactive),99% (active),82.2% (active)
ClC(C[n+]1ccccc1)c1ccccc1 (centres undefined),8% (inactive),22% (inactive),71% (active) and -9.25% (inactive),3% (inactive),16% (inactive),34.2% (inactive) and -1.25% (inactive),4% (inactive),3% (inactive),-2.5% (inactive) and 7.5% (inactive),,,,10% (inactive),51% (inactive),60.6% (inactive) and 4.6% (inactive),10% (inactive),35% (inactive),64.4% (inactive) and -1.8% (inactive)
Cc1ccc(C(=O)CCl)c(C)c1,11% (inactive) and 16% (inactive),99% (active) and 94% (active),96.4% (active) and 87.7% (active),23% (inactive) and 18% (inactive),99% (active) and 92% (active),98.2% (active) and 91.6% (active),15% (inactive) and 17% (inactive),97% (active) and 83% (active),87.3% (active) and 71.6% (active),8% (inactive) and 2% (inactive),99% (active) and 97% (active),91.8% (active) and 90.2% (active),28% (inactive) and 7% (inactive),99% (active),97.7% (active) and 97.1% (active),25% (inactive) and 11% (inactive),99% (active) and 55% (inactive),94.7% (active) and 96.1% (active)
COc1ccc(C2N(Cc3ccc(N(CCCl)CCCl)cc3C)CCCN2Cc2ccc(N(CCCl)CCCl)cc2C)cc1,10% (inactive),98% (active),97.1% (active),-32% (inactive),96% (active),99% (active),2% (inactive),94% (active),75% (active),26% (inactive),96% (active),98.3% (active),18% (inactive),97% (active),98.5% (active),,,
S=P(Nc1ccccc1)(Nc1ccccc1)Oc1ccccc1,2% (inactive),98% (active),99% (active),-4% (inactive),98% (active),99% (active),-4% (inactive),97% (active),98.7% (active),9% (inactive),97% (active),98.7% (active),7% (inactive),97% (active),97.5% (active),,,
CCCCCCCCC(=O)[O][Hg][c]1ccccc1,99% (active),99% (active),99.5% (active),100% (active),100% (active),99.7% (active),99% (active),99% (active),99.3% (active),99% (active),100% (active),99.1% (active),99% (active),100% (active),99.5% (active),100% (active),99% (active),99.7% (active)
Nc1c(Cl)cccc1C(=O)O,3% (inactive),4% (inactive),54% (inactive),-2% (inactive),0% (inactive),26.8% (inactive),,,,3% (inactive),1% (inactive),23.9% (inactive),2% (inactive),5% (inactive),34.9% (inactive),1% (inactive),6% (inactive),45.7% (inactive)
CCCCCCCCCCCCCCCCCC[N+](C)(C)C,98% (active),96% (active),88.5% (active),99% (active),97% (active),91.4% (active),99% (active),95% (active),89.9% (active),99% (active),96% (active),87% (active),,,,,,
CCC[CH2][Sn]1([CH2]CCC)[O]CC[S]1,83% (active),99% (active),99.1% (active),87% (active),99% (active),99% (active),78% (active),99% (active),97.3% (active),,,,84% (active),99% (active),99.2% (active),81% (active),99% (active),98.2% (active)
c1ccncc1,17% (inactive),20% (inactive),,-2% (inactive),7% (inactive),,0% (inactive),-1% (inactive),,-3% (inactive),6% (inactive),,8% (inactive),32% (inactive),,-4% (inactive),19% (inactive),
CC(O[Si](c1ccccc1)(c1ccccc1)C(C)(C)C)[C@H](NC(=O)OC(C)(C)C)C(=O)O (some centres undefined),-13% (inactive),58% (inactive),86% (active),-4% (inactive),97% (active),86.3% (active),-15% (inactive),98% (active),89.6% (active),-9% (inactive),95% (active),55.5% (inactive),1% (inactive),68% (inactive),92.9% (active),,,
ClCC[N+]12CC[N+](CCCl)(CC1)C2,59% (inactive),97% (active),,50% (inactive),98% (active),,75% (active),98% (active),,82% (active),98% (active),,47% (inactive),97% (active),,86% (active),99% (active),
C[CH2][Pb]([CH2]C)([CH2]C)[n]1cnc2ccccc21,4% (inactive),87% (active),66% (inactive),2% (inactive),98% (active),74% (active),-3% (inactive),62% (inactive),41.8% (inactive),2% (inactive),97% (active),80.3% (active),4% (inactive),98% (active),79% (active),,,

# From PubChem BioAssay (NCI)
